Binding signal data for one sequence are collected here from PMC7862700, “An all-to-all approach to the identification of sequence-specific readers for epigenetic DNA modifications on cytosine”.

What all share (assay): DAPPL (digital affinity profiling via proximity ligation, sequencing); 10 mM Tris-HCl pH 7.5, 50 mM NaCl, 1 mM DTT, 4% glycerol, room temperature, 30 min; GST-TFs on glutathione beads, 16-mer random dsDNA library, 0.1% formaldehyde crosslink after washing; high values mean tight binding
One experiment deals with T1, FLI1 (Homo sapiens, UniProt Q01543 1-452).
T1 sequence: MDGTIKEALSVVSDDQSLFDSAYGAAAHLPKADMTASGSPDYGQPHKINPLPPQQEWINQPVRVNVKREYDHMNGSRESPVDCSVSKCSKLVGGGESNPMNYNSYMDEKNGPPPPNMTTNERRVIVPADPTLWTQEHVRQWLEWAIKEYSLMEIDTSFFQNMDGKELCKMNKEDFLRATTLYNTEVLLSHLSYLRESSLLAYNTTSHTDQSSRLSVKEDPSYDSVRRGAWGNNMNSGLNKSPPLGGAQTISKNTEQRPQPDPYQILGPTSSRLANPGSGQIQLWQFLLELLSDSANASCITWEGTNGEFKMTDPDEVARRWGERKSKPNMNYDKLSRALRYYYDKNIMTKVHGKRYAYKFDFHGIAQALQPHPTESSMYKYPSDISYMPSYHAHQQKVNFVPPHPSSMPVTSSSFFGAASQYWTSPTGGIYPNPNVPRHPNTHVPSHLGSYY
Particulars: protein: recombinant; tags: N-terminal GST; dsDNA, one strand shown. In a few lines: (§1)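 Pools were built from human transcription factors expressed in yeast as GST fusions, captured on glutathione beads and DNA-barcoded, along with a tag-only sample. Incubation with 200 nmole of a 16-mer random double-stranded DNA library lasted 30 min at room temperature in Tris/NaCl/DTT/glycerol buffer, and was followed by washing, 0.1% formaldehyde crosslinking, proximity ligation, PCR amplification and Illumina NextSeq500 sequencing. Binding signal is the quotient of each hexamer's read frequency for a factor and its frequency for the tag-only sample.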

The target in another experiment is T2, ELK1 (Homo sapiens, UniProt P19419 1-428).
T2 sequence: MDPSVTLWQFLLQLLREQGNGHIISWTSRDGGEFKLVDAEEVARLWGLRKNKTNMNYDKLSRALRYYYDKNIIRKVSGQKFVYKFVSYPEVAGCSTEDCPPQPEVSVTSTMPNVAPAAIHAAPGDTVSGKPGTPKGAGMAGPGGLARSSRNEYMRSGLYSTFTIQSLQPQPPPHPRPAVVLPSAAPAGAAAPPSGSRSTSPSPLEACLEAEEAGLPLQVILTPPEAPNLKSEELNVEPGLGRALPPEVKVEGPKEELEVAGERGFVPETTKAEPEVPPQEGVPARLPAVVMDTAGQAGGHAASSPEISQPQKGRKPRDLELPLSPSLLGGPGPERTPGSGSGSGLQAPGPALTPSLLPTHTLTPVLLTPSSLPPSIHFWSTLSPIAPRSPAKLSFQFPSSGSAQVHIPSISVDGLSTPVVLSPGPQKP
Particulars: protein: recombinant; tags: N-terminal GST; dsDNA, one strand shown. In a few lines: as §1

The target in a further experiment is T3, GABPA (Homo sapiens, UniProt Q06546 1-454).
T3 sequence: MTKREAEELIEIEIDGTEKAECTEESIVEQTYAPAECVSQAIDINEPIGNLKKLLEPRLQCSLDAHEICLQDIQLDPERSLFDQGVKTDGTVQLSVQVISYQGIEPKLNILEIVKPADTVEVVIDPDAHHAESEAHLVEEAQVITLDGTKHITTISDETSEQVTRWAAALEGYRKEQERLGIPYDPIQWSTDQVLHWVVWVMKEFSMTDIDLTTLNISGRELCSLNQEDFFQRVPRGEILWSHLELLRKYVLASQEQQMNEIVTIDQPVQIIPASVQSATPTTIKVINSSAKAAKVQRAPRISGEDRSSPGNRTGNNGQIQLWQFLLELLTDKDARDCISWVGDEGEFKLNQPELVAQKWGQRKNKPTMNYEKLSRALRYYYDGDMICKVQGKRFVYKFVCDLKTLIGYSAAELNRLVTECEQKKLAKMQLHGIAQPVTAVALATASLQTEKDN
Particulars: protein: recombinant; tags: N-terminal GST; dsDNA, one strand shown. Put shortly:
as §1

The target of a further experiment is T4, ERG (Homo sapiens, UniProt P11308 1-479).
T4 sequence: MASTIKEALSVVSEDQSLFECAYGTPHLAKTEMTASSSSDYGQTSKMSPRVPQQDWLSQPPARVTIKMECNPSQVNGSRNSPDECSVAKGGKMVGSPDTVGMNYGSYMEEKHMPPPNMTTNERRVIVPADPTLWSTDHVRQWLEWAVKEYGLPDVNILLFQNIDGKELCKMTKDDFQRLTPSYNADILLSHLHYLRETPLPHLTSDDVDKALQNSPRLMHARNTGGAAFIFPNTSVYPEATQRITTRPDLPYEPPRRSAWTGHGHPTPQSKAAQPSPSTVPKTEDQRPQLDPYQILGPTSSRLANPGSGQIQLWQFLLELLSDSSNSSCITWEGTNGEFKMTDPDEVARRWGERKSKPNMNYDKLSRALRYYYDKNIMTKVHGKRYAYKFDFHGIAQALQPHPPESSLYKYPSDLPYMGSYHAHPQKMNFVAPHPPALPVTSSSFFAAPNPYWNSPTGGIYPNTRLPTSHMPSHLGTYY
Particulars: protein: recombinant; tags: N-terminal GST; dsDNA, one strand shown. Put shortly:
as §1

A further experiment addresses ELF1 (Homo sapiens, UniProt P32519 1-619). Particulars: protein: recombinant; tags: N-terminal GST; dsDNA, one strand shown. Put shortly: as §1
The target of a further experiment is T5, EHF (Homo sapiens, UniProt Q9NZC4 1-300).
T5 sequence: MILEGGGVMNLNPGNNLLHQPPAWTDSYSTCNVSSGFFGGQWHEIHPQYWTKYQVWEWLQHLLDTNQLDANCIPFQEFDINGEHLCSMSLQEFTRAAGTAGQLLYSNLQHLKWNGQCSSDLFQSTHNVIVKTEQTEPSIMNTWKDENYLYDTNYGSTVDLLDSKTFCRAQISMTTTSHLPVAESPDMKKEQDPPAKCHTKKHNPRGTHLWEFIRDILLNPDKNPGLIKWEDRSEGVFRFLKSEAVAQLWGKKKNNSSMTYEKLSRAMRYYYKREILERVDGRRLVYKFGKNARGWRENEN
Particulars: protein: recombinant; tags: N-terminal GST; dsDNA, one strand shown. Put shortly: as §1

A further experiment deals with SPI1 (Homo sapiens, UniProt P17947 1-270). Particulars: protein: recombinant; tags: N-terminal GST; dsDNA, one strand shown. Put shortly: as §1
The next experiment addresses SPIB (Homo sapiens, UniProt Q01892 1-262). Particulars: protein: recombinant; tags: N-terminal GST; dsDNA, one strand shown. In a few lines: as §1
A further experiment has as its target T6, ELK3 (Homo sapiens, UniProt P41970 1-407).
T6 sequence: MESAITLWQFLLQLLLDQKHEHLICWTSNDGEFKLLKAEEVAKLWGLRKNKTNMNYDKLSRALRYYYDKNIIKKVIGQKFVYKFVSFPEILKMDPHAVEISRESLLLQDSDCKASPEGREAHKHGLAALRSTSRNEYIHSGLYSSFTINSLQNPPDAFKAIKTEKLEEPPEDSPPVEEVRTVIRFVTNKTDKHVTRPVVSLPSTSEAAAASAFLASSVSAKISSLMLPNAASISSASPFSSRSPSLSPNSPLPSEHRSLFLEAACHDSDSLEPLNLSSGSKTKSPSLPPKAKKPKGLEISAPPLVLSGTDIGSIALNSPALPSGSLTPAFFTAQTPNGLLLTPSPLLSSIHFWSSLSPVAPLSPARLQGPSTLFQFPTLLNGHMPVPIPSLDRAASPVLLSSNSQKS
Particulars: protein: recombinant; tags: N-terminal GST; dsDNA, one strand shown. In a few lines:
as §1

For the next experiment, the target named is T7, FEV (Homo sapiens, UniProt Q99581 1-238).
T7 sequence: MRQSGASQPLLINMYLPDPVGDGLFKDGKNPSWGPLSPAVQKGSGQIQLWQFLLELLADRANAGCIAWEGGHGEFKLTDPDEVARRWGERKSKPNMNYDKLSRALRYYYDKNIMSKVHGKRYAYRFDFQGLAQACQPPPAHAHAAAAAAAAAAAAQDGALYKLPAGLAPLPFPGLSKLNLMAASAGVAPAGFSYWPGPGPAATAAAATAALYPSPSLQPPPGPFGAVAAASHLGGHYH
Particulars: protein: recombinant; tags: N-terminal GST; dsDNA, one strand shown. Put shortly: as §1

The next experiment has as its target ETV5 (Homo sapiens, UniProt P41161 1-510). Particulars: protein: recombinant; tags: N-terminal GST; dsDNA, one strand shown. In a few lines:
as §1

The target of another experiment is HSF1 (Homo sapiens, UniProt Q00613 1-529). Particulars: protein: recombinant; tags: N-terminal GST; chain copies: 3; dsDNA, one strand shown. In a few lines: as §1
For a further experiment, the target named is T8, SPIC (Homo sapiens, UniProt Q8N5J4 1-248).
T8 sequence: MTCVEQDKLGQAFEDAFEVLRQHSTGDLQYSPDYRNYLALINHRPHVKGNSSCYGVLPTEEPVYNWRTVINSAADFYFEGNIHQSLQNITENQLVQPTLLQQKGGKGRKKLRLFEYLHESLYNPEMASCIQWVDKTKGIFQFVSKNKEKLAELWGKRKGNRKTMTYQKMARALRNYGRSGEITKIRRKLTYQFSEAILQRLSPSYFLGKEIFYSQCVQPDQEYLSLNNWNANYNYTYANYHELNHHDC
Particulars: protein: recombinant; tags: N-terminal GST; dsDNA, one strand shown. Put shortly:
as §1

Another experiment concerns the target ELF4 (Homo sapiens, UniProt Q99607 1-663). Particulars: protein: recombinant; tags: N-terminal GST; dsDNA, one strand shown. In a few lines:
as §1

The target of a further experiment is T9, ELK4 (Homo sapiens, UniProt P28324-2 1-405).
T9 sequence: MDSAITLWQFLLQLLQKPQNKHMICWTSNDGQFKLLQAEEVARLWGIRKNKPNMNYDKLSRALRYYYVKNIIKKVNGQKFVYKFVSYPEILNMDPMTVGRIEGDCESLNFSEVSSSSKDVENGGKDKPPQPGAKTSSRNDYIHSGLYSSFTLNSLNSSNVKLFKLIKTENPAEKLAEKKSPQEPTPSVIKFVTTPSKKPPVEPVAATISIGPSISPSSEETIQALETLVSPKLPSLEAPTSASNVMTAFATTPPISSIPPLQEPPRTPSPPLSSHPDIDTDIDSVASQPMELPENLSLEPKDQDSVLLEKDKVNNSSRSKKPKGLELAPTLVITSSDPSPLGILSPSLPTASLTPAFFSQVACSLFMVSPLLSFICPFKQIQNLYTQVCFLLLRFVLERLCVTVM
Particulars: protein: recombinant; tags: N-terminal GST; dsDNA, one strand shown. Put shortly: as §1

The target of the next experiment is T10, ETV2 (Homo sapiens, UniProt O00321 1-342).
T10 sequence: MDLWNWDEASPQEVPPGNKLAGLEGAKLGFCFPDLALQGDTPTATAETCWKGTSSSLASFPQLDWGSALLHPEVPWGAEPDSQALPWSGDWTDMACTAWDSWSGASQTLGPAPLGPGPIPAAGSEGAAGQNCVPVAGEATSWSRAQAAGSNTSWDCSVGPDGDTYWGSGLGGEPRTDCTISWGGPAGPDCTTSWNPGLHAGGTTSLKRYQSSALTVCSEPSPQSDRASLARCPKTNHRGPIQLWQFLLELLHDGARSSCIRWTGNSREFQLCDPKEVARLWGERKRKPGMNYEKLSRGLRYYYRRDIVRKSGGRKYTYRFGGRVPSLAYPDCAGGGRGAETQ
Particulars: protein: recombinant; tags: N-terminal GST; dsDNA, one strand shown. In a few lines: as §1

The target of another experiment is T11, ELF3 (Homo sapiens, UniProt P78545 1-371).
T11 sequence: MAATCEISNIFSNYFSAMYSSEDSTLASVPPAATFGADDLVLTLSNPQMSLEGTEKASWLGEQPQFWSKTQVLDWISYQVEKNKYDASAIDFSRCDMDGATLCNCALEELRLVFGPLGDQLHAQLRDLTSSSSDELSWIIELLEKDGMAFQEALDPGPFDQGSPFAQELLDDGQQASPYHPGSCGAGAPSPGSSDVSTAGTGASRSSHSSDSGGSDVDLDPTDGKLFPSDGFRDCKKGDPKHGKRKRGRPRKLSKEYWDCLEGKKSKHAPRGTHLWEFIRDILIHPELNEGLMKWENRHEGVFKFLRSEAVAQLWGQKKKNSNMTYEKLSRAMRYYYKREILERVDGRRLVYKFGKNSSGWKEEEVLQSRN
Particulars: protein: recombinant; tags: N-terminal GST; dsDNA, one strand shown. In a few lines: as §1

The target of a further experiment is CRX (Homo sapiens, UniProt O43186 1-299). Particulars: protein: recombinant; tags: N-terminal GST; dsDNA, one strand shown. In a few lines: as §1
In a further experiment the target is ETV1 (Homo sapiens, UniProt P50549 1-477). Particulars: protein: recombinant; tags: N-terminal GST; dsDNA, one strand shown. In a few lines:
as §1

Sequence of CRX (O43186 whole entry): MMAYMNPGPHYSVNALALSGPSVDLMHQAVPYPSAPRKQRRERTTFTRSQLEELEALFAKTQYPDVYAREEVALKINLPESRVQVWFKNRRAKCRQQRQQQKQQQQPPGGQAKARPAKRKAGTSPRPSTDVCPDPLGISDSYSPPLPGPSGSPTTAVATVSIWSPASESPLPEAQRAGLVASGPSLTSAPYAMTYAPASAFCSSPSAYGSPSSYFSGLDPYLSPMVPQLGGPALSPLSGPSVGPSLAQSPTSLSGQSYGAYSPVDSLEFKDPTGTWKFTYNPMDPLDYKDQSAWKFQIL
Sequence of SPIB (Q01892 whole entry): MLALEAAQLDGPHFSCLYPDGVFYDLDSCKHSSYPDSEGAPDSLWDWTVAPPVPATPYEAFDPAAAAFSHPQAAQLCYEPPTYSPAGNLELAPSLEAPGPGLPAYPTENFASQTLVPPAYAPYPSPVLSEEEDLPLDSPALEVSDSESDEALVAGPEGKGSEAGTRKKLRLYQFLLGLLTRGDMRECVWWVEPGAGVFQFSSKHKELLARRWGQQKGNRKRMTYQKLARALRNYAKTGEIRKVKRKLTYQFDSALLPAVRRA
Sequence of ETV1 (P50549 whole entry): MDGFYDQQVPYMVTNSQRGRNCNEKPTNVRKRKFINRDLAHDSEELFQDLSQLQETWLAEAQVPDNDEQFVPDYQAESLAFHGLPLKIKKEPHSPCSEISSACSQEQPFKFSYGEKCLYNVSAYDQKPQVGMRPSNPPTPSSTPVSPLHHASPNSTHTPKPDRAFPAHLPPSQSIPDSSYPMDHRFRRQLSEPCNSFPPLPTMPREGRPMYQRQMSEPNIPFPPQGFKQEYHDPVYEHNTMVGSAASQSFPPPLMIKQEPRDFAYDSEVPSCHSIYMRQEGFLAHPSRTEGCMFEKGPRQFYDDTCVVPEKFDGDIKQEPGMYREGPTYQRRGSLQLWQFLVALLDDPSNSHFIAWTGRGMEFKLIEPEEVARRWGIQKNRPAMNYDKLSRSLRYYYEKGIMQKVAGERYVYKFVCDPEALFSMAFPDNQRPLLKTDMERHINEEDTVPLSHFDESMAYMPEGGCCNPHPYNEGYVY
Sequence of ELF1 (P32519 whole entry): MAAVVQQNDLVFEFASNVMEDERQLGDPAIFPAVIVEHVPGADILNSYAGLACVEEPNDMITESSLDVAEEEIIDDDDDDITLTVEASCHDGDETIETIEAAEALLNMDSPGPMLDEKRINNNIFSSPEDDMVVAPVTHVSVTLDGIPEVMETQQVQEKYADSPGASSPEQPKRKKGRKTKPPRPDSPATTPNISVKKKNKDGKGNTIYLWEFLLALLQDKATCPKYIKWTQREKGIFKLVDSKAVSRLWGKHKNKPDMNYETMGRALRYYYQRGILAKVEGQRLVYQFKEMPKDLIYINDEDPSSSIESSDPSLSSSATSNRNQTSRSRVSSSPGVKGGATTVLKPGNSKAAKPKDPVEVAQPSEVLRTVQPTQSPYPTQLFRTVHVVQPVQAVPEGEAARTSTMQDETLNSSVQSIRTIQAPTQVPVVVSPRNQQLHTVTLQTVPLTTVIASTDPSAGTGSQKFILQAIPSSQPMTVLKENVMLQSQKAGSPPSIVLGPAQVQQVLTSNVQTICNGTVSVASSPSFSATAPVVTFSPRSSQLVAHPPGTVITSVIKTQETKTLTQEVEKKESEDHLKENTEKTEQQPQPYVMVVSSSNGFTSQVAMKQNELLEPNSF
Sequence of HSF1 (Q00613 whole entry): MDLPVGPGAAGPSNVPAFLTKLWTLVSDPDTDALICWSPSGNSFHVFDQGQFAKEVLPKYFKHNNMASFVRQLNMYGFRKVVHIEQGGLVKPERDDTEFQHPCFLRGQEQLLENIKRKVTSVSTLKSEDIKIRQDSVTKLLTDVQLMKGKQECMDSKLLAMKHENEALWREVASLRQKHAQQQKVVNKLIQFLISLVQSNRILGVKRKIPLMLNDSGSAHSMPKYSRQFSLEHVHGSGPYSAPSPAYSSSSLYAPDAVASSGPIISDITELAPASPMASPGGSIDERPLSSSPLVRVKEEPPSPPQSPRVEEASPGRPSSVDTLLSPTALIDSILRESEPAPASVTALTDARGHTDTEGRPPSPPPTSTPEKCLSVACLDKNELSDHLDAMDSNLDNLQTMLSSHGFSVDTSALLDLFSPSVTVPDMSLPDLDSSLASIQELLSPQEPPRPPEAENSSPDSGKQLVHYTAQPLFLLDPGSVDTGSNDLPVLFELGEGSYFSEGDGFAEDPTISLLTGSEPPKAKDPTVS
Sequence of ELF4 (Q99607 whole entry): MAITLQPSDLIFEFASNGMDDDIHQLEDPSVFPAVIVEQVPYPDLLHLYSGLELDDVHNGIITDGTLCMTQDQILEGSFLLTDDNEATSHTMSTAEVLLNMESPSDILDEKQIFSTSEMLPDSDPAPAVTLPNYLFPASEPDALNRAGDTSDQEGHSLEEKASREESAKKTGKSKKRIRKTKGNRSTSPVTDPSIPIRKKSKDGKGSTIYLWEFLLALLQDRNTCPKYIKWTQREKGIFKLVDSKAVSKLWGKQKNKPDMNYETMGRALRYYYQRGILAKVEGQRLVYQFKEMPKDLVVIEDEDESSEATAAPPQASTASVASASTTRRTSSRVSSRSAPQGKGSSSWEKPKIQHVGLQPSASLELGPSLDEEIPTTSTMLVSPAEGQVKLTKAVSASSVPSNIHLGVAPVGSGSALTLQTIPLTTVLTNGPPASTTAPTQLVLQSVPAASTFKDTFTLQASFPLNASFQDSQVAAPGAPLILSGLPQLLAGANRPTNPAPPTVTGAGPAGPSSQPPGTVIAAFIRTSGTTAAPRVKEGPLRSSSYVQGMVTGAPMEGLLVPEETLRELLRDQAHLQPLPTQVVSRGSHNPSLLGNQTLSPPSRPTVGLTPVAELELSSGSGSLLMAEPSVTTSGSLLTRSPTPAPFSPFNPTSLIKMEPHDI
Sequence of ETV5 (P41161 whole entry): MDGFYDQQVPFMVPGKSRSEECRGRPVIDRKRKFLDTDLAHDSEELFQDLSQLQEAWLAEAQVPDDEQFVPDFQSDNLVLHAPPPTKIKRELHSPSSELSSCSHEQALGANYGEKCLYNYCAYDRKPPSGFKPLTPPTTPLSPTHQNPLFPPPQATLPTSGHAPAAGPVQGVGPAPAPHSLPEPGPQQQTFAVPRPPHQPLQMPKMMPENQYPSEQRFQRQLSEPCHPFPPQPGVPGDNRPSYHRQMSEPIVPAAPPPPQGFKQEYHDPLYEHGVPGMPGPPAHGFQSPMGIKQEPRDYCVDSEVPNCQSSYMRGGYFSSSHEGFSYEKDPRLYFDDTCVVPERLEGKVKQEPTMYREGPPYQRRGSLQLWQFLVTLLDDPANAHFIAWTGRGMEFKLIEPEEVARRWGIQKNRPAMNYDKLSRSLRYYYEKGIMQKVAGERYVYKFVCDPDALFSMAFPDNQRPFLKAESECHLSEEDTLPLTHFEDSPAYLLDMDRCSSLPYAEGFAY

For TACTTA, the binding signal in the experiment with FLI1 is 1.17 fold enrichment (6-mer frequency, TF over GST control); with ELK1, 1.18 fold enrichment (6-mer frequency, TF over GST control); with GABPA it was 1.15 fold enrichment (6-mer frequency, TF over GST control); with ERG it was 1.16 fold enrichment (6-mer frequency, TF over GST control); with ELF1, 1.22 fold enrichment (6-mer frequency, TF over GST control); in the experiment with EHF, 1.33 fold enrichment (6-mer frequency, TF over GST control). Moreover, the binding signal in the experiment with SPI1 is 1.21 fold enrichment (6-mer frequency, TF over GST control); with SPIB, 1.15 fold enrichment (6-mer frequency, TF over GST control); in the experiment with ELK3, 1.42 fold enrichment (6-mer frequency, TF over GST control); with FEV, 1.12 fold enrichment (6-mer frequency, TF over GST control); with ETV5 it was 1.17 fold enrichment (6-mer frequency, TF over GST control); in the experiment with HSF1, 1.7 fold enrichment (6-mer frequency, TF over GST control). In addition, the binding signal is 1.12 fold enrichment (6-mer frequency, TF over GST control) with SPIC; 1.21 fold enrichment (6-mer frequency, TF over GST control) with ELF4; 1.25 fold enrichment (6-mer frequency, TF over GST control) with ELK4; 1.16 fold enrichment (6-mer frequency, TF over GST control) with ETV2; 1.33 fold enrichment (6-mer frequency, TF over GST control) with ELF3; 2.6 fold enrichment (6-mer frequency, TF over GST control) with CRX. Further, in the experiment with ETV1, the binding signal is 1.24 fold enrichment (6-mer frequency, TF over GST control).
